# Among all 48,000 compounds or so, about 13,000 (27%) showed an effect of 50% or more. The list shows a part of the results.
# System: Wolbachia pipientis
# Experiment: Anti-Wolbachia Cell-Based Screen
# Type: functional
# Set-up: scale not given: in the data most compounds retested in dose-response had high values
# Conditions: 5 µM
row,SMILES,Percent Effect [%]
1,COc1ncccc1C(=O)N1CCCC(n2ccnc2C)C1 (stereo not drawn),125.3
2,Cc1ncncc1C(=O)N1CCCC(Cc2nccs2)C1 (stereo not drawn),112.8
3,CNC(=O)c1cccc(CN2CCC(N(C)Cc3noc(C)n3)C2)c1 (stereo not drawn),9.379
4,Nc1ccnc(C(=O)N2CCCC3(CCC(=O)N(C4CCCC4)C3)C2)c1 (stereo not drawn),1.558
5,OC(CN1CCOCC1)c1ccc(OC(F)(F)F)cc1 (stereo not drawn),-7.461
6,Cc1nc(CN2CCCN(C(=O)COCC3CC3)CC2)cs1,18.11
7,Cc1cccc(Oc2nccnc2C2CCN(C(=O)C(C)(C)N)CC2)c1,110.7
8,CC(=O)N1C[C@H]2C3(CCN(S(C)(=O)=O)CC3)CC[C@@]2(C(=O)N(C)C)C1,-15.61
9,CN(C)CC(=O)N1Cc2ncn(C)c2C(COCC2CCOCC2)C1 (stereo not drawn),11.09
10,OC(COc1ccccc1)CN1CCc2c(ncn2C2CC2)C1 (stereo not drawn),-5.117
11,COc1cc(Cl)c(C)cc1NC(=O)CCNc1ccc(C#N)cn1,-3.637
12,CCC1CCCCN1S(=O)(=O)c1c(N)noc1C (stereo not drawn),0.4068
13,O=S(=O)(Nc1cnc(N2CCOCC2)nc1)c1cccc(F)c1,-8.595
14,O=C(c1cscn1)N1C[C@H](OCc2cccnc2)[C@H]2COC[C@H]21,102.7
15,COc1ccc(Br)cc1SCCCS(C)(=O)=O,100.1
16,CC(Sc1nncn1C)C(=O)NCCCOc1ccc(F)cc1 (stereo not drawn),7.065
17,CC1CN(Cc2cccc(CN)c2)CCO1 (stereo not drawn),-7.811
18,CNS(=O)(=O)CCn1cc(-c2cc3c(cc2OC)CCC3)nn1,-24.83
19,O=C(O)c1ccnc(SCC(F)(F)F)c1,103
20,Cc1cc(C)c(C(=O)N(CCO)Cc2ccccc2F)c(=O)[nH]1,-8.709
21,COCc1nn(C(C)C)c2c1CCN(Cc1cccs1)C2.O=C(O)C(F)(F)F,0.7419
22,CC(C)c1nc(C2CCCN(C(=O)CCCn3cccn3)C2)no1 (stereo not drawn),95.04

row,SMILES,Percent Effect [%]
1,CCC(C)c1noc(C2CCN(C(=O)c3cccnc3)CC2)n1 (stereo not drawn),-14.35
2,Cc1ccc2c(c1)CN(C(=O)c1ccncc1)C(CN(C)C)CO2.Cl (stereo not drawn),112.6
3,Cc1ccnc(OC[C@]23COC[C@H]2CN(C(=O)c2ccnn2C)C3)n1,78.09
4,Cn1cc(C#N)cc1C(=O)N1CCC2(CCCN(CC3CCC3)C2=O)C1 (stereo not drawn),-29.9
5,CN(Cc1cccnc1)C[C@@H]1OC[C@H]2CN(Cc3ccoc3)CC[C@H]21.O=C(O)C(F)(F)F.O=C(O)C(F)(F)F.O=C(O)C(F)(F)F,6.292
6,Cc1cnn(C2CN(CC(O)c3ccc4c(c3)OCCO4)C2)c1 (stereo not drawn),-3.679
7,Cn1cccc1C(=O)N1C[C@H]2CN(CC3CC3)C(=O)[C@H]2C1,-15.38
8,O=C(CCc1nc2ccccc2[nH]1)NC1CCOC2(CCOCC2)C1 (stereo not drawn),103.6
9,Cc1nc(C2CCCN(C(=O)C3=NN(C(C)C)C(=O)CC3)C2)no1 (stereo not drawn),-5.623
10,CCN(CC)c1nc(C)cc(C(=O)Nc2cnn(CC)c2)n1,114.1
11,CC(=O)N1CCC2(CC1)CN(C(=O)c1ccc3c(c1)OCO3)C2,-7.452
12,Cn1ccnc1CC1CCCN(C(=O)Nc2cccn(C)c2=O)C1 (stereo not drawn),-3.094
13,Cc1cc(-c2cc(N)c(=O)n(CC(=O)NC3CCCC3)n2)c(C)o1,122.3
14,O=c1c2cccc(Cl)c2ncn1C1CCNC1 (stereo not drawn),5.785
15,COCCN(C(=O)c1nc(-c2ccco2)sc1C)C1CC1,4.119
16,COc1nccnc1N1CCN(Cc2ccc3c(c2)OCO3)C(=O)C1,-4.11
17,OCCOc1ccc(NCc2cccc3cn[nH]c23)cn1,11.64
18,Cc1noc(-c2ccc(N3CCCC(C(N)=O)C3)nc2)n1 (stereo not drawn),-1.352
19,CCc1cc(N(C)Cc2c(C)nn(C)c2C)n2nccc2n1,-6.903
20,Cc1noc(C)c1CN(C)c1ncnc2ccccc12,85.55
21,Cn1cc(N2C(=O)C[C@@H]3[C@@H]2CCN3C(=O)c2ccco2)cn1,-4.812
22,O=C(c1cnccn1)N1CCC2(CCCN(Cc3ccoc3)C2)C1 (stereo not drawn),7.611

row,SMILES,Percent Effect [%]
1,Cc1cccc(OCCNC(=O)Cn2ccc(C)cc2=O)c1,104.8
2,CN1CCCCC[C@@H]2[C@@H]1[C@H](c1ccccc1)CN2C(=O)c1ccccn1,114.6
3,CC1(C)[C@H](Cc2cc(CN3CCCCC3)on2)C[C@@H]1NS(C)(=O)=O,-2.638
4,Cc1ccc(CNC(=O)Nc2nnc(C3CC3)s2)n1C,-14.35
5,CN(C)c1ncccc1NC(=O)COCC1CC1,7.684
6,CC(C)CS(=O)(=O)CC(=O)NC(C)(C)c1cccc(F)c1,8.066
7,CCn1cc(Br)c(C(=O)NCc2cnn(C)c2)n1,103.9
8,CN(CCC#N)C(=O)Cc1csc(-c2ncccn2)n1,2.424
9,O=C(NCC1CC1)Nc1cnc2cc(Cl)ccc2c1O,-14.95
10,c1cnc(N2CCC3(CCCN(CC4CCCCC4)C3)C2)cn1 (stereo not drawn),13.44
11,CCn1c(CC2CCN(C(=O)C3COCCO3)CC2)nn(C)c1=O (stereo not drawn),-4.106
12,Fc1ccc(CN2CCO[C@H]3[C@H](OCC4CCCC4)CC[C@@H]32)cc1.O=C(O)C(F)(F)F,109
13,COc1ccc(/C=C/CN2CCN(c3nccnc3C)CC2)cc1,1.299
14,O=C1CCOCCN1Cc1ccc(Cl)c(F)c1,-26.47
15,N#Cc1ccc(CS(=O)(=O)NC(=O)c2ccc(C#N)cc2)cc1,0.6106
16,CN(Cc1cccs1)c1nc2c(cnn2C(C)(C)C)c(=O)[nH]1,-5.539
17,CC(=O)N1CCN(C(=O)c2sccc2Br)CC1,-5.711
18,Cc1ncc(C(=O)NC2CCN(CCOc3ccc(Br)cc3)CC2)s1,-10.45
19,CNc1ccnc(N2CC[C@@](O)(C3CCOCC3)[C@H](C)C2)n1,0.6002
20,O=C1[C@@H]2C[C@H](O)CCN2C(=O)CN1CCSc1ccccn1,99.26
21,Cc1nnc(NC(=O)NCCCN2CCC(C(N)=O)CC2)s1,105
22,CC(C)(C)C(=O)N1C[C@@H](F)[C@@H](OCc2nc3ncccc3[nH]2)C1,-11.47

row,SMILES,Percent Effect [%]
1,Cc1cc(O)cc(=O)n1CCCC(=O)Nc1n[nH]c2cc(Br)ccc12,109.7
2,COCc1ncc(CN2CC(Oc3c(C)cccc3C)C2)cn1,2.359
3,CN1CC2(CCN(Cc3ncc[nH]3)CC2)CC1=O,-5.481
4,COCc1ccccc1C(=O)NS(=O)(=O)c1ccc2c(c1)CCC(=O)N2,-32.38
5,CCCS(=O)(=O)N1C[C@@H]2CN(Cc3ccoc3)CCO[C@@H]2C1.O=C(O)C(F)(F)F,45.1
6,CCN(CC)CC[C@H]1CN(C(=O)c2ccc(F)cc2)CC[C@H]1CC(=O)O,0.9693
7,O=C(NC[C@@H]1CCCO1)c1cc(Br)cnc1N1CCCCC1,112.6
8,COc1cccc(CNC(=O)CCNS(=O)(=O)c2ccc(C)cc2)c1,91.68
9,Cc1c(Br)cccc1C(=O)NCCC1CCCNC1.Cl (stereo not drawn),6.591
10,COCC(=O)Nc1ccccc1Sc1c(C)n[nH]c1C,-1.881
11,CCc1ccsc1C(=O)NC(C#N)CC(C)C (stereo not drawn),102.3
12,Cc1nc(N2CCOCC2)nc(C)c1NC(=O)Cc1ccc(Cl)cc1,-11.2
13,CC(C)(C(=O)N1CCC(C(N)=O)C1)c1ccccc1F (stereo not drawn),2.701
14,O=C(NCCNS(=O)(=O)c1ccc2c(c1)CCC2)c1ccccc1,4.416
15,COc1ccc(CN[C@@H]2CO[C@H](CNC(=O)NC(C)C)[C@H]2O)cc1,1.543
16,Cc1nn(C)c(C)c1C1CCCN1Cc1cccc(C(N)=O)c1 (stereo not drawn),1.349
17,CN(C)CCN1CCOCC2(C1)CN(Cc1ccco1)CCO2.O=C(O)C(F)(F)F.O=C(O)C(F)(F)F.O=C(O)C(F)(F)F (stereo not drawn),27
18,Cc1nc(CN2C(=O)C[C@@H]3[C@@H]2CCN3S(=O)(=O)C2CC2)cs1,97.85
19,COCCOC1CCN(C(C(=O)O)c2ccc(F)c(Cl)c2)CC1 (stereo not drawn),111
20,Cc1nn(CN(CC2CCOC2)C2CC2)c(=O)c2ccccc12 (stereo not drawn),-4.031
21,CCCN(Cc1nccn1C)C(=O)c1cc(C(C)C)on1,-14.15
22,Cc1cccc(CN2CCC3(CC2)NC(=O)C[C@H]3c2cnn(C)c2)n1.O=C(O)C(F)(F)F,84.49

row,SMILES,Percent Effect [%]
1,CC(C)Oc1ncnc2c1CCN(Cc1ccc(F)cc1)CC2.O=C(O)C(F)(F)F,2.897
2,COc1ccc(Cl)cc1CNC(=O)CN1CCC2(CCOC2)C1 (stereo not drawn),5.478
3,CCC(O)CN(C)Cc1nnc2ccccn12 (stereo not drawn),-1.119
4,CCn1ccnc1CN1CCN(C(C)C(=O)N2CCC(C)CC2)CC1 (stereo not drawn),15.17
5,OC1(CNc2ccc(Br)cn2)CCC1,-10.9
6,O=S(=O)(CCN1CCOC(Cn2cccn2)C1)C(F)(F)F (stereo not drawn),8.008
7,Cn1cccc1CN1CCC2(CC1)CC(Oc1cccnc1)C2.O=C(O)C(F)(F)F.O=C(O)C(F)(F)F,9.854
8,CNS(=O)(=O)c1ccc(CNC(=O)NCC2CCOC2)cc1 (stereo not drawn),7.061
9,Cc1cc(C(=O)NC(C)C(=O)Nc2cc(F)ccc2C)nc(C)n1 (stereo not drawn),-4.486
10,COc1cc(OC)cc(-c2noc(C(N)CCSC)n2)c1 (stereo not drawn),122.3
11,CC(=O)N(C)c1nc(CN2CCOC(Cn3cc(C)cn3)C2)cs1 (stereo not drawn),-3.323
12,COc1ccccc1OCCCN(C)c1cc(C)nc(N)n1,-7.239
13,Cn1c(SCC(N)=O)nnc1-c1csc2c1CCCC2,119.7
14,CC(=O)N(Cc1noc(C2CC2)n1)C1CCN(Cc2cc(C)on2)C1 (stereo not drawn),124.1
15,Cc1nccc(-c2cccc(NCC(=O)N3CCc4sccc4C3)c2)n1,-3.121
16,O=C1CC[C@H]2CN(Cc3ccc(Cl)s3)CC[C@H]2N1CCc1c[nH]cn1,-29.01
17,c1ccc2c(c1)CC(N1CCCC(NCc3ccc4nonc4c3)C1)C2 (stereo not drawn),0.08784
18,O=C1O[C@@H]2CN(c3ccncc3)C[C@@H]2N1CCCc1ccc(F)cc1,-4.206
19,Cc1cc(C(=O)N2CCCC(c3nccn3Cc3ccncc3)C2)no1 (stereo not drawn),10.63
20,CCCc1cc(C(=O)N(C)Cc2cccc3ncccc23)n(C)n1,20.91
